Only some compounds are listed: those with a hit (about 5.6% of all), similar ones and a draw of the others.
H9c2 protect = protects H9c2 cardiomyocytes from peroxide injury. H2O2 injury protection, ATPLite, 2 h. protection from H2O2 cell death, % at 20 µM. 360,000 compounds, 0.63% hits;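 active means compounds giving at least 50% protection of heart cells from peroxide-induced death in the single-dose screen, raw or plate-pattern-corrected value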;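 further: 0% = DMSO wells with peroxide and 100% = DMSO wells without peroxide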
ALR inh = blocks human ALR sulfhydryl oxidase activity | purified ALR, DTT oxidation, H2O2 HRP-luminol luminescence | P55789 | 290,000 compounds, 3.8% hits | inhibition, % (concentration not given with the values) | AID 485317;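 active means mean replicate inhibition above about 79%, with every replicate also reaching it, limit read from the data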
Target sequence (P55789 whole entry, looked up): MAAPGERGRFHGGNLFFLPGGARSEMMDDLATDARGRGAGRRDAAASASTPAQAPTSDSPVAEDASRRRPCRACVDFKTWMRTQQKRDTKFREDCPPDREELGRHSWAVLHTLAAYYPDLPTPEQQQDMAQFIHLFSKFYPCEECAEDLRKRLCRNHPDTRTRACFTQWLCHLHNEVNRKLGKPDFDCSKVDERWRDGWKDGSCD
PHOSPHO1 block = inhibitors of human PHOSPHO1 phosphatase; inhibition, % at 13.3 µM; 290,000 compounds, 1.1% hits; recombinant PHOSPHO1, absorbance phosphatase assay; Q8TCT1; in the data active means inhibition above about 60%
Target sequence (Q8TCT1 whole entry, looked up): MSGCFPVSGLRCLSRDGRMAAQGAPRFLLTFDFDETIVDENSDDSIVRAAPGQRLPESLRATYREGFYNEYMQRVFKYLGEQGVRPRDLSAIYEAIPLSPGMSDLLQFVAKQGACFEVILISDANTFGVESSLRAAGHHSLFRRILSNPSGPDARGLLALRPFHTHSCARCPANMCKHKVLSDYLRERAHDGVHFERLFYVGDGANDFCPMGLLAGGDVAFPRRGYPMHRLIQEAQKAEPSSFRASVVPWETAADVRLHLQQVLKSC
PfGluPho inh = PfG6PD (Plasmodium falciparum) enzyme inhibition; 350,000 compounds, 0.78% hits; AID 504690; inhibition, % at 20 µM; PfGluPho enzyme, NADPH resazurin-diaphorase fluorescence;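 active means inhibition reaching at least a set limit at 20 µM in the primary screen, cut at about 59% in these data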;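 further: 0% = DMSO wells with substrate and 100% = DMSO wells lacking glucose-6-phosphate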
PfM18AAP inh = blocks P. falciparum M18 aspartyl aminopeptidase; recombinant PfM18AAP, H-Glu-NHMec fluorogenic cleavage; inhibition, % at 7.35 µM; 290,000 compounds, 1.2% hits;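 active means inhibition above the campaign mean inhibition over all tested compounds plus 3 SD, cut at about 28% in these data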;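 further: 0% = plate median of test compound wells and 100% = 2 mM ZnCl2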
Starred values were filed as active, the others as inactive; nt = no result shown.

SMILES | H9c2 protect | ALR inh | PHOSPHO1 block | PfGluPho inh | PfM18AAP inh
Cc1ccc(N2C(=O)c3ccccc3C2C(=O)c2ccc(O)cc2O)cc1 (configuration not stated) | 12 | -58 | 21 | 4 | 30*
CN1c2ccccc2C(C)(C)C12CCCC(=O)N2 (configuration not stated) | -3 | 15 | 87* | 15 | 6
CC(=O)c1cc(F)ccc1OCC(=O)N1CCCc2ccccc21 | 11 | 4 | -9 | 6 | -4
NC(=O)C1CCN(c2nc(-c3cccs3)cs2)CC1 | -3 | 1 | nt | 73* | nt
O=C(NCC1CC1)Nc1cccs1 | -2 | 99* | -31 | 9 | 6
CCCN(CCC)CCCNC(=O)CS(=O)Cc1nc(-c2ccc(OC)c(OC)c2)oc1C (configuration not stated) | -1 | 100* | 0 | -5 | -5
Cc1ccc(O)c(NC(=O)C2CCCN2C(=O)OCc2ccccc2)c1 (configuration not stated) | 0 | 87* | 20 | -3 | 4
Cc1ccccc1C(=O)NC1CCN(C(=O)N(c2ccccc2)c2ccccc2)CC1 | 8 | 86* | 1 | 7 | -2
Cc1ccn2c(C(=O)N/N=C/c3ccc(Cl)cc3)c(C)nc2c1 | 3 | nt | 32 | -2 | -10
C#CCOCCOCCOCCNc1nc(N2CCN(C(=O)CCCCCCCCCCNC(=O)Cn3cc(CCCCCN)nn3)CC2)nc(N2CCN(C(=O)CCCCCCCCCCNC(=O)Cn3cc(CCCCCN)nn3)CC2)n1 | 4 | -14 | nt | 77* | nt
COc1ccc(C2NC(=S)N3C(c4ccc(OC)cc4)NC(=S)N23)cc1 (configuration not stated) | -8 | nt | 98* | 17 | 14
COC(=O)c1cc(Cc2ccc(N)c(C(=O)OC)c2)ccc1N | -1 | -41 | 19 | 29 | 6
COC(=O)[C@]1(Cc2ccccc2)N[C@H](c2ccc(-c3ccc4c(c3)OCO4)cc2)[C@@H]2C(=O)N(C)C(=O)[C@@H]21 | 0 | -3 | nt | 5 | nt
O=C(Nc1nnc(-c2ccco2)o1)c1ccc(Cl)s1 | 16 | 96* | 46 | -6 | 5
COc1ccccc1C(=O)NCCN1CCN(c2ccccc2)CC1 | 10 | 97* | -2 | -9 | 2
CCOC(=O)CSc1nc2sc(C)c(C)c2c(=O)[nH]1 | 52* | -2 | -29 | 10 | -10
Cc1ccc(S(=O)(=O)/N=C2/NC(=O)/C(=C\c3ccccc3)S2)cc1 | -15 | 99* | nt | -32 | nt
Cc1cccnc1C(c1ccc(F)cc1)N(C)C(=O)C1CCN(CCOc2ccc(Cl)cc2Cl)CC1 (configuration not stated) | -16 | nt | nt | nt | nt
Cc1cc(F)ccc1-c1cc(C(=O)NC(C)C)[nH]n1 | -6 | nt | nt | nt | nt
CC1CC(C)CN(CCCNC(=O)Cc2c(C(=O)O)[nH]c3ccccc23)C1 (configuration not stated) | -3 | -5 | 25 | -9 | -10
NNC(=O)c1nc[nH]c1C(=O)Nc1ccccc1 | -1 | 1 | -8 | -23 | -3
C=CCNC(=O)c1onc(CSc2ccccc2)c1C(=O)O | -3 | 9 | 33 | 6 | 0
Cc1cccc(CN2CCN(C3CN(Cc4ccc(F)cc4)S(=O)(=O)C3)CC2)c1 (configuration not stated) | -4 | nt | nt | nt | nt
COc1ccc(Nc2nc(Nc3ccc(OC)cc3)nc(-n3[nH]c(=O)c(C)c3C)n2)cc1 | 92* | 84* | 15 | -11 | 1
Cc1cccc(/C=N/n2c(-c3ccccn3)n[nH]c2=S)c1 | nt | 95* | -4 | nt | 5
SMILES | H9c2 protect | ALR inh | PHOSPHO1 block | PfGluPho inh | PfM18AAP inh
CCOC(=O)C1(Cc2ccccc2C(F)(F)F)CCN(C2CCN(C(C)C)CC2)CC1 | -16 | nt | 45 | -3 | -1
COc1ccccc1Cc1c(-c2ccco2)nc2ccc(C)cn12 | -9 | nt | nt | nt | nt
C#CCOCCOCCOCCNc1nc(N2CCN(C(=O)CCCCCCCCCCNC(=O)[C@H]([C@@H](C)CC)n3cc(CCCCCN)nn3)CC2)nc(N2CCN(C(=O)CCCCCCCCCCNC(=O)[C@@H]([C@H](C)CC)n3cc(CCCCCN)nn3)CC2)n1 | nt | 8 | nt | nt | nt
Cc1ccccc1-c1cc2nc(Oc3cccc(F)c3)n(C)c(=O)c2s1 | -5 | nt | nt | nt | nt
CSCc1ccc(C(=O)NCc2ccc(F)cc2)cc1 | -6 | 98* | 3 | -5 | 1
Cc1ccc(/C(O)=C2/C(=O)C(=O)OC2c2ccc(Cl)cc2)cc1 (configuration not stated) | 6 | 92* | 20 | -21 | 4
CN(C(=O)c1cccc(NC(=O)Cc2ccc(NC(=O)C3CCN(C(=O)C4CCC4)CC3)cc2)c1)C1CC1 | 2 | nt | nt | 16 | nt
CC(=O)c1c(CC(=O)O)[nH]n(-c2nc3ccccc3s2)c1=O | -11 | 97* | 15 | -1 | -2
Cc1c(N)cccc1[N+](=O)[O-] | 7 | 21 | nt | -6 | nt
Cc1n[nH]c(=S)n1Cc1ccccc1 | -5 | 35 | 8 | 27 | 6
CC(C)CC(=O)NNC(=S)Nc1ccc(S(N)(=O)=O)cc1 | -4 | 69 | -95 | 23 | 29*
CCOC(=O)c1[nH]c2ccccc2c1N=CN(CC)CC | 10 | 99* | -46 | -5 | -7
CCOc1cc(CNc2ccccc2)cc(Br)c1OCc1ccc(F)cc1 | -21 | -29 | 35 | 15 | 1
O=C(CCCCCCC(=O)NCc1ccccc1)NCc1ccccc1 | -7 | nt | 24 | -20 | -2
Cc1nc2c(-c3ccccc3)cnn2c(N)c1-c1ccccc1 | -21 | 1 | 35 | 22 | -10
CN1CCN(CCC(=O)N/N=C/c2ccccc2F)CC1 | 7 | -33 | 20 | -7 | 0
COc1cccc(/C=N/N2CCN(C3c4ccccc4-c4ccccc43)CC2)c1O | -12 | -1 | -12 | 14 | 1
COc1ccccc1Nc1nc(-c2sc(N)nc2C)cs1 | 8 | -17 | -28 | 8 | 18
Cc1cc(-c2n[nH]c(=S)n2/N=C/c2ccccc2[N+](=O)[O-])n[nH]1 | 5 | 95* | -17 | 24 | 13
CCc1c(C)nc(SCC(=O)Nc2nc(-c3ccc(OC)cc3)cs2)[nH]c1=O | 0 | 99* | 37 | 1 | -4
Cc1onc(C(=O)N2CCN(c3ccccc3)CC2)c1[N+](=O)[O-] | 2 | 95* | -16 | 2 | -3
CCCc1nnc(NC(=O)CCC(=O)N2CCN(Cc3ccc(C)cc3C)CC2)s1 | 8 | -5 | 24 | -21 | 1
O=C(CN1CCN(c2cccc(Cl)c2)CC1)c1ccc(O)cc1O | -7 | 5 | 15 | -17 | 2
Cc1cc(C(=O)CSc2nnc(-c3ccccc3)n2-c2ccccc2)c(C)n1-c1ncn[nH]1 | -1 | -6 | 75* | -32 | 6
O=C(COc1ccccc1)N1CCN(C(=O)c2ccccc2F)CC1 | 4 | nt | 40 | 6 | -1
